Results from PubChem BioAssay (NCI).
Compounds without any hit were thinned out: in the full panel of roughly 83,000, 20% have a hit.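 48-hour exposure, single concentration, 96-well plates; percent growth endpoint where 0 means no net growth. Active: below 10.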 The source made the active and inactive calls.

Experiments:
Experiment in all cases: NCI-60 one-dose screen, 48 h (100 = growth as untreated, 0 = no growth, -100 = all killed)
Conditions in all cases: 10 µM unless noted
DU-145 prostate = test system: DU-145 prostate
MALME-3M melanoma = test system: MALME-3M melanoma
MDA-MB-231 breast = test system: MDA-MB-231 breast
RXF 393 renal = test system: RXF 393 renal
SF-268 CNS = test system: SF-268 CNS
SF-295 CNS = test system: SF-295 CNS
SF-539 CNS = test system: SF-539 CNS
UACC-257 melanoma = test system: UACC-257 melanoma
M14 melanoma = test system: M14 melanoma
K-562 leukemia = test system: K-562 leukemia

Measured: growth

COc1ccccc1/C=C/C(=O)c1ccc(OC)c(S(N)(=O)=O)c1
active: MDA-MB-231 breast 7.39% | RXF 393 renal -0.859% | SF-539 CNS -4.72% | M14 melanoma 8.83%
inactive: DU-145 prostate 26.4% | MALME-3M melanoma 50% | SF-268 CNS 21% | SF-295 CNS 21.8% | UACC-257 melanoma 59.6%

N#Cc1c(-c2cccc3ccccc23)cc(-c2cccc(OCC(=O)O)c2)[nH]c1=O
inactive: DU-145 prostate 105% | K-562 leukemia 94.2% | MALME-3M melanoma 87.3% | RXF 393 renal 105% | SF-268 CNS 96.6% | SF-295 CNS 101% | SF-539 CNS 95.5% | UACC-257 melanoma 97.8% | M14 melanoma 93.6%

COc1cc(CNC(=O)/C=C/c2ccc3c(c2)OCO3)ccc1OCc1cn(-c2cccc(C(F)(F)F)c2)nn1
active: MALME-3M melanoma -11.9% | RXF 393 renal -28.9% | SF-295 CNS -20.7% | SF-539 CNS -81.2% | M14 melanoma 4.8%
inactive: DU-145 prostate 30% | K-562 leukemia 24.7% | SF-268 CNS 39% | UACC-257 melanoma 18.1%

N#Cc1c(-c2ccc(Cl)cc2)nc2n[nH]c(-c3ccc(Cl)cc3)c2c1-c1cccs1
inactive: DU-145 prostate 65.1% | K-562 leukemia 16.9% | MALME-3M melanoma 55.6% | RXF 393 renal 58.2% | SF-268 CNS 72.9% | SF-295 CNS 63.6% | SF-539 CNS 64.1% | UACC-257 melanoma 58.1% | M14 melanoma 64.6%

COc1ccc(C(=O)Nc2n[nH]c(Nc3ccccc3)c2C#N)cc1
inactive: DU-145 prostate 119% | MALME-3M melanoma 97.8% | MDA-MB-231 breast 103% | RXF 393 renal 118% | SF-268 CNS 97.3% | SF-295 CNS 92.8% | SF-539 CNS 98.3% | UACC-257 melanoma 137% | M14 melanoma 109%

COc1ccc(/C=C2\C(=O)Nc3ccc(Cl)cc32)cc1OCc1ccccn1
active: RXF 393 renal 2.03% | SF-539 CNS -9.35%
inactive: DU-145 prostate 57.5% | K-562 leukemia 51.6% | MALME-3M melanoma 38.2% | SF-268 CNS 44% | SF-295 CNS 38.4% | UACC-257 melanoma 72.6% | M14 melanoma 52.8%

COc1cccc(/C=C/C(=O)c2ccc(OC)c(S(N)(=O)=O)c2)c1
inactive: DU-145 prostate 31.8% | MALME-3M melanoma 71.2% | MDA-MB-231 breast 49.4% | RXF 393 renal 41.7% | SF-268 CNS 39.5% | SF-295 CNS 34.6% | UACC-257 melanoma 65.8% | M14 melanoma 41.2%
active: SF-539 CNS -11.6%

C=C1CC[C@@H]2[C@]3(C)COC(c4cn[nH]c4-c4ccccc4)O[C@@H]3CC[C@@]2(C)[C@@H]1C/C=C1/C(=O)OCC1O (stereo partly specified)
inactive: SF-268 CNS 36.5% | SF-295 CNS 50.2% | UACC-257 melanoma 13.5%
active: DU-145 prostate 5.39% | K-562 leukemia -10.2% | MALME-3M melanoma -81.2% | RXF 393 renal -59.4% | SF-539 CNS -74.8% | M14 melanoma -17.5%

Clc1cccc(Cl)c1/C=C/c1cc(/C=C/c2ccc(Br)cc2)c2ccccc2n1
inactive: DU-145 prostate 110% | K-562 leukemia 99.5% | MALME-3M melanoma 91.8% | RXF 393 renal 83.4% | SF-268 CNS 110% | SF-295 CNS 99.2% | SF-539 CNS 95.7% | UACC-257 melanoma 105% | M14 melanoma 101%
